Source: PubChem BioAssay (National Center for Advancing Translational Sciences (NCATS))
Shown are actives, neighbours in structure and some others; about 21% of the full set was active somewhere.
Pf growth 48h: Primary qHTS for delayed death inhibitors of the malarial parasite plastid, 48 hour incubation | AID 504832, 2011 | Potency, µM (titrated, usually from 28.7 µM), inactives show at the top dose activity change, negative = inhibition, hits mostly inhibitors | hit rate 5.9% among 310,000 | P. falciparum luciferase growth in erythrocytes, 48 h; further: potency means the concentration at half of the fitted maximal effect; on the % scale 0 is the no-effect control and ±100 the full control effect
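Erythrocytes infected with P. falciparum carrying an integrated firefly luciferase reporter (2% hematocrit, 0.1% parasitemia final) were exposed to compounds in RPMI 1640 with 0.5% Albumax at 37 C, 5% CO2. Growth inhibition was scored as reduced luminescence.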
FBPA Giardia inh: qHTS Assay for Inhibitors of Fructose-1,6-bisphosphate Aldolase from Giardia Lamblia; Potency, µM (top dose mostly 59.6 µM), inactives show at the highest dose activity, negative = inhibition, usual class: inhibitors; A8B2U2; purified Giardia FBPA; AID 2451, 2010; hit rate 0.71% among 290,000; further: potency means the concentration at half of the fitted maximal effect; on the % scale 0 is the no-effect control and ±100 the full control effect; nearly all actives have a fitted effect of over 55% in size
Target sequence (A8B2U2 whole entry, looked up): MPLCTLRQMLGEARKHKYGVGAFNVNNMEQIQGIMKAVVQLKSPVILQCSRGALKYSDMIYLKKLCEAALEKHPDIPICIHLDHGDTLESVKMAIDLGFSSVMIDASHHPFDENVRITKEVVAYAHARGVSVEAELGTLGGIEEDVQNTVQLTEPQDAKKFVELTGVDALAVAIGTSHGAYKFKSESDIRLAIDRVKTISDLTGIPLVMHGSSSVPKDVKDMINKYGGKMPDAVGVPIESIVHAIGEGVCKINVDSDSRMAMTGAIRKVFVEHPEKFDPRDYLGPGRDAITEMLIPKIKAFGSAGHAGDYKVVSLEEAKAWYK
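Giardia FBPA (40 nM reagent) was preincubated 10 min at RT with compound (up to 57.5 uM final), then substrate plus GAPDH/TPI/NAD/arsenate coupling system with diaphorase/resazurin was added; resorufin fluorescence (525/598 nm) was read after 20 min.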
Cycloheximide cs: Cycloheximide Counterscreen for Small Molecule Inhibitors of Shiga Toxin; max response, %; cell reporter, cycloheximide protein synthesis inhibition counterscreen; AID 2314, 2010; hit rate 12% among 300,000; in the data active means max response mostly above about 13%, no sharp cut-off; inactive means mostly below about 14%; further: read at 38.3 µM for the half of the compounds with a filed dose; 0% is about no effect
Pf growth 96h: Primary qHTS for delayed death inhibitors of the malarial parasite plastid, 96 hour incubation. P. falciparum luciferase reporter growth, 96 h. Potency, µM (highest dose often 28.7 µM), for inactives: at the top dose activity change, negative = inhibition, usual class: inhibitors. hit rate 6.9% among 320,000. AID 504834, 2011; further: potency means the concentration at half of the fitted maximal effect; on the % scale 0 is the no-effect control and ±100 the full control effect
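P. falciparum expressing integrated firefly luciferase grown in erythrocytes (2% hematocrit, 0.05% parasitemia final) with compounds for 96 hours at 37 C, 5% CO2. Growth inhibition read as loss of luminescence after adding luciferase detection reagent.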
NS1 function inh: qHTS Assay for Inhibitors of Influenza NS1 Protein Function; Potency, µM (highest dose often 46.1 µM), without a hit: at the top dose activity, positive = more growth; AID 2326, 2010; hit rate 0.4% among 270,000; calls by dose curve; further: potency means the concentration at half of the fitted maximal effect; actives are rising curves; nearly all actives have a fitted effect of over 50% in size
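A cell-based growth assay was used: compounds that relieve NS1-induced slow growth of budding yeast raise OD600. Assay medium was yeast nitrogen base with ammonium sulphate and -URA supplement, pH 6.0, with 2% galactose.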
Shiga inhibitor: A qHTS for Small Molecule Inhibitors of Shiga Toxin. Vero cells, Shiga toxin protein synthesis inhibition reporter. inhibition, % at 38.7 µM. hit rate 9.2% among 290,000. AID 2315, 2010; in the data active means inhibition mostly above about 28%, no sharp cut-off; inactive means mostly below about 43%; further: 0% is about no effect
Starred values were filed as active, the others as inactive; i = inactive; ? = inconclusive; . = not tested or not shown; [ ] = remark or other dose. Unless noted, the call rests on the fitted dose curve; in most records, active means well fitted curve in the direction sought with a large enough effect; inconclusive means small, poorly fitted or top-dose-only effect, or another doubt; inactive means no such curve, though single readings can be large; an effect the other way counts as inactive or inconclusive.

SMILES	Pf growth 48h	FBPA Giardia inh	Cycloheximide cs	Pf growth 96h	NS1 function inh	Shiga inhibitor
COc1cccc(CNC(=O)CNC(=S)N(Cc2ccccc2)Cc2ccccc2F)c1	11.7µM*	-7.6%	-2.0	0.7%	.	3.5
O=C(NC1CCOCC1)C1CCC(=O)N(CCc2ccc(Cl)cc2)C1 (centres undefined)	1.1%	-1.6%	-0.9	-35.0%	-3.9%	-5.2
COc1ccc(NC(=O)c2cccc(NC3=NC4CS(=O)(=O)CC4S3)c2)cc1Cl (centres undefined)	7.9%	-11.3%	1.6	2.3%	-6.4%	0.7
O=C(COC(=O)/C=C/c1ccccc1)NCc1ccccc1Cl	17.6%	0.4%	-2.3	29.9%	.	-28.2
CC(C)(C)n1nnnc1C(c1cccs1)N1CCN(Cc2ccccc2)CC1 (centres undefined)	?	-17.6%	-1.0	2.9%	-5.4%	5.5
Oc1ccc(C=Nc2cccc3ncccc23)c(O)c1	-4.8%	?	1.2	?	-32.3%	1.5
Cc1ccc(-c2nnc(N3CCOCC3)c3ccccc23)cc1S(=O)(=O)NCC1CCCO1 (centres undefined)	8.28µM*	5.0%	8.1	-21.9%	-18.7%	20.3
CC(C)N(CC(=O)Nc1ccc(Cl)cc1C(F)(F)F)C(=O)CCl	3.9%	-1.2%	20.9*	-8.1%	.	20.6
COc1cccc2c1[C@H](CO)N1[C@H](C#N)[C@@H]3C[C@H](C(=O)O)[C@@H]([C@@H]1C2)N3C	.	.	.	.	0.0%	.
COc1ccc(CNC(=O)C(OC(C)=O)c2ccccn2)cc1 (centres undefined)	29.2%	-4.5%	7.8	14.7µM*	-10.7%	-12.0
Cc1cccc(N2C(=O)CC(N(O)c3ccccc3)C2=O)c1 (centres undefined)	45.6%	-0.3%	27.9*	13.0%	-0.6%	59.4
COC(CN(C)C(=O)c1ccc2c(c1)NC(=O)c1ccccc1S2)OC	1.47µM*	-5.6%	-2.7	10.1%	2.9%	-4.4
CCOC(=O)c1ccc2[nH]c3c(c2c1)CCCC3O (centres undefined)	30.3%	-4.7%	23.9*	26.8%	-5.0%	35.0
COc1ccc(-c2ccc(SCC(=O)Nc3cc(C)on3)nn2)cc1OC	34.7%	0.3%	22.0*	103.7%	-36.6%	100.1*
Cc1cccc(N2C(=O)c3cccc4c(N(C)CCO)ccc(c34)C2=O)c1	?	?	9.5	5.86µM*	9.4%	-8.0
CC(=O)Nc1ccc(Cc2nc3ccccc3[nH]2)cc1	21.2%	-15.1%	-2.7	39.4%	-0.8%	-3.3
Cn1c(=O)c2c(nc(CN3CCc4ccccc4C3)n2Cc2cccc(Cl)c2)n(C)c1=O	3.29µM*	?	-3.0	1.85µM*	-143.4%	-7.2
CN(C)/C=C/C(=O)c1cnc(-c2cccc(Cl)c2)s1	109.6%	-0.1%	24.6*	148.2%	8.7%	66.9*
COc1cccc(-n2nnnc2SCC(=O)Nc2ccc(OC)cc2OC)c1	24.4%	1.7%	-2.1	2.8%	3.8%	-7.3
Cc1ccc(NC(=O)c2ccccc2)cc1C	?	.	.	28.5%	.	.
O=[N+]([O-])c1cc(/C=N\Nc2ccccn2)ccc1Cl	23.7%	-0.7%	11.1	7.38µM*	-12.8%	13.9
COCCn1c(SCC(=O)Nc2cccc(C(=O)OC)c2)nc2ccccc2c1=O	13.1µM*	3.6%	-1.3	49.4%	-21.8%	7.8
Oc1ccc2oc3c(c2c1/C=N/n1cnnc1)CCCC3	-7.0%	-11.2%	17.2	?	-2.3%	25.8
C/C(NC(=O)c1cccs1)=C1\C(=O)C[C@@H]2[C@H]1C2(C)C	?	4.3%	14.9*	?	-33.7%	28.6
Clc1ccc(SCc2cn3cccnc3n2)cc1	65.4%	-4.2%	26.6*	64.7%	-50.1%	96.9*
FC(F)Sc1ccc(Nc2ncnc3nc[nH]c23)cc1	66.4%	0.8%	35.7*	0.0%	5.6%	10.8*
O=C(CN1C(=O)c2cccnc2Oc2ccc(Cl)cc21)NC1CCCCC1	?	7.9%	-3.2	10.9%	-16.2%	-6.3
O=C1C(=O)N(Cc2cccnc2)C(c2ccccn2)/C1=C(/O)c1ccc(Br)cc1 (centres undefined)	11.5%	0.7%	-1.7	0.0%	12.4%	20.7
Cc1ccn(C)c(=N)c1	5.7%	1.8%	-8.9	-12.6%	7.0%	-15.1
